# Experimental data reported in PubChem BioAssay.
# Unmarked numbers belong to inactive results. Active and inactive are the calls of the source. Rule as the data show it: active = inhibition above about 36%; inactive = the rest.
# System: transactivating tegument protein VP16 (Human herpesvirus 1)
# Assay: compounds suppressing VP16-driven luciferase signal – cell-based, luminescence, single concentration, counter-screen for SRC2 inhibitor project (AID 652007)
# Conditions: cell-based VP16 transactivation luciferase reporter, at 8.9 µM, hits give high values
row,SMILES,inhibition
1,O=C(CNC(=O)c1ccc2c(c1)OCO2)Nc1cccc(Br)c1,-13.8%
2,CCOC(=O)C1CCCN(C(=O)c2ccc3c(c2)N(C)C(=O)/C(=C/c2ccccc2Cl)S3)C1 (stereo not given),-1.52%
3,COC(=O)[C@H]1C[C@@]2(c3ccccc3)c3ccccc3N(S(=O)(=O)c3ccccc3)[C@H]2N1,6.95%
4,O=S(=O)(c1cccc2cnccc12)N1CCNCC1,5.01%
5,CCOC(=O)C1=C[C@@H](c2ccccc2)N(S(=O)(=O)c2ccc(C)cc2)[C@H]1c1ccc(F)cc1,-7.61%
6,CN(c1ccccc1)S(=O)(=O)c1ccc(Cl)c(C(=O)Nc2ccncc2)c1,0.61%
7,Cc1ccc(/C=C2\SC(=S)N(CCCC(=O)Nc3ccccc3C(=O)O)C2=O)cc1,40% (active)
8,Cn1c(=O)c2c(ncn2CCOc2cccc(Br)c2)n(C)c1=O,2.33%
9,Cn1nnnc1Sc1ncnc2scc(-c3ccsc3)c12,18.3%
10,CCOC(=O)Cn1c(=O)c2c(nc(N3CCCCC3)n2Cc2ccccc2)n(C)c1=O,-5.76%
11,CC(C)CC(NC(=O)c1ccco1)C(=O)Nc1ccc2c(c1)OCCO2 (stereo not given),10.6%
12,NCCOc1ccc(C2CCCCC2)cc1,-53.7%
13,COc1ccc2c(c1)CCCN2C(=O)C1CCCN(S(=O)(=O)c2ccc(C(C)(C)C)cc2)C1 (stereo not given),-3.95%
14,COc1ccc(Cl)cc1C(=O)Nc1nc2ccccc2[nH]1,-42.5%
15,O=C(O)C1(Nc2ccc(Br)cc2)CCCC1,-19.4%
